Screens (PubChem)
In the library only some 5.7% were active in any assay of this set; here they are far more common.
PI4K2A block: PI4K2A (human) kinase inhibition; 420,000 tested, 0.13% active; activity change, negative = inhibition, % at 76.9 µM; AID 1346378; purified PI4K2A, ADP-Glo luminescence, 1 h; stronger effect = lower value; in the data active = activity change below about -50%; inconclusive = mostly about -30% to -49%
Target sequence (Q9BTU6 whole entry, looked up): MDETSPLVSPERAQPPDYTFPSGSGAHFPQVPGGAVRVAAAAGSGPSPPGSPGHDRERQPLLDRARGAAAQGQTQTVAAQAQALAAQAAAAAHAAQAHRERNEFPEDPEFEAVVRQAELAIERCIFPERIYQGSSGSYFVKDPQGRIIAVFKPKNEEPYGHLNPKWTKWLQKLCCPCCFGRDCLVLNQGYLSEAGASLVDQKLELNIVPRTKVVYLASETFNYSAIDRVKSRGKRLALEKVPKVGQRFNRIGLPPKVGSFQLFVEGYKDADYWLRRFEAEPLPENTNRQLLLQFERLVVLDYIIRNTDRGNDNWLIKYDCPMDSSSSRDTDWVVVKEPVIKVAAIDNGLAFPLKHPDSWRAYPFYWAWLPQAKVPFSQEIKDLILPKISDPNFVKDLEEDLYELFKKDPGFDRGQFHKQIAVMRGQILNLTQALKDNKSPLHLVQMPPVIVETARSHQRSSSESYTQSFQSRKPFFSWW
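ADP-Glo luminescence measured ADP generated by PI4K2A enzyme (4 ug/mL before mixing) with 1.2 mM PI substrate (pre-mix) and 300 microM ATP (pre-mix). Tris pH7.5 buffer with MgCl2, Triton X-100; 1 h reaction at ambient temperature.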
KB-3-1 cytotox: kills parental KB-3-1 adenocarcinoma cells; KB-3-1 viability, CellTiter-Glo ATP luminescence, 72 h; Potency, µM (doses to about 46.1 µM), hits mostly cytotoxic; 400,000 tested, 1.4% active; note: nearly all actives have a fitted effect of over 60% in size
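Using CellTiter-Glo luminescence, growth of non-resistant KB-3-1 adenocarcinoma cells is assessed 72 h after pin-tool compound addition at 37 °C. Normalized responses across the concentration series yield fitted curves.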
Giardia killer: Giardia lamblia killing. Giardia lamblia trophozoite viability. activity change, % at 7.66 µM, hits read low. 340,000 tested, 0.15% active. AID 540267; in the data active = activity change below about -80%; inconclusive = between about -30% and that limit;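 note: parasites exposed to compound for two days anaerobically before the ATP read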
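Luminescence from cellular ATP indicates surviving trophozoites (100 cells/well) following 48 hrs anaerobic compound treatment at 37 deg C; signal develops 15-30 min at room temperature.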
KB-V1 cytotox: kills drug-selected multidrug resistant KB-V1 cells | 400,000 tested, 3.4% active | Potency, µM (doses to about 46.1 µM), usual class: cytotoxic | KB-V1 MDR cells viability, CellTiter-Glo, 72 h | AID 1347076; note: nearly all actives have a fitted effect of over 60% in size
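Readout: CellTiter-Glo luminescence, 10 min after addition. Cells: KB-V1 MDR subline, 72 h at 37 degrees C with compound. Analysis: corrected, normalized data fitted to concentration-effect curves.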
Nrf2 inh: Nrf2 pathway inhibition; A549 ARE-Fluc reporter, luciferase luminescence, 18-24 h; Potency, µM (titrated, usually from 46 µM), most hits filed as inhibitors; 360,000 tested, 2.1% active; AID 504444; note: nearly all actives have a fitted effect of over 60% in size
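A549 ARE_Fluc cells (5000/well, 5% FBS OPTI-MEM) pre-incubated 2 h, then treated with compounds 18-24 h at 37C/5% CO2 in concentration-response. CellTiter-Fluor viability read first; BugLite luciferase luminescence after 15 min at room temperature gives Nrf2 activity.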
A549 tox: counter-screen for Nrf2 inhibitors: cytotoxicity in A549 cells; A549 ARE-Fluc cells, CellTiter-Fluor viability, 18-24 h; Potency, µM (doses to about 46 µM), hits mostly inhibitors; 390,000 tested, 0.16% active
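A549 ARE_Fluc cells in 5% FBS OPTI-MEM were exposed to compounds in concentration-response for 18-24 h at 37 deg C. Viability was read by CellTiter-Fluor fluorescence (Ex 405/Em 525) after 30 min, before the luciferase read.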
Of the large screens only hits and unclear results are named; the others gave an inactive call. Unless noted, calls come from the whole dose curve; as a rule, active = well fitted curve in the direction sought with a large enough effect; inconclusive = small, poorly fitted or top-dose-only effect, or another doubt; inactive = no such curve, though single readings can be large; an effect the other way counts as inactive or inconclusive.

C=CCn1c(SCC(=O)Nc2ccccc2-c2ccccc2)nnc1-c1ccccc1	none (no result: KB-3-1 cytotox, Giardia killer, KB-V1 cytotox, Nrf2 inh, A549 tox)
COc1cc(/C=N/NC(=O)c2nonc2C)ccc1O	none
C=CCn1c(SCC(=O)N2CCc3ccccc3C2)nc2sc(CC)cc2c1=O	none
CC1(C)SC(=S)N(/N=C/c2ccc(O)cc2)C1N(O)C(=O)Nc1ccc([N+](=O)[O-])cc1 (centres undefined)	KB-3-1 cytotox inconclusive, Nrf2 inh 16.4µM, A549 tox inconclusive
COc1cccc(C2CC(c3cccs3)=NN2C(=O)CCC(=O)O)c1OC (centres undefined)	none
N=c1c2c(ccn1CCCCc1ccccc1)Oc1ccc3ccccc3c1C2c1ccccc1 (centres undefined)	Nrf2 inh inconclusive (no result: KB-3-1 cytotox, Giardia killer, KB-V1 cytotox)
CN1C(=O)/C(=C/c2cccc(Cl)c2)Sc2ccc(C(=O)N3CCOCC3)cc21	Nrf2 inh 15µM
Cc1ccc(CCNC(=O)c2cc3n(n2)CCCN(Cc2ccc(C)cc2)C3=O)cc1	none (no result: Giardia killer, Nrf2 inh)
CCCCn1c(-c2csc3c2CCCC3)n[nH]c1=S	KB-V1 cytotox 21µM
Cc1cc2ncn(-c3ncnc4sc5c(c34)CCC(C)C5)c2cc1C (centres undefined)	KB-V1 cytotox 13µM
O=c1[nH]c(/C=C/c2ccc(OC(F)F)cc2)nc2c1cnn2-c1ccccc1	Nrf2 inh 16µM
Cc1ccccc1C(=O)N1CCN(c2ccccn2)CC1	none
COc1cc(C(=O)Nc2nnc(CC(C)(C)C)s2)c([N+](=O)[O-])cc1OC	KB-V1 cytotox 20.6µM
CCOc1cccc(OCCOCCOc2ccccc2C(C)=O)c1	KB-V1 cytotox 15µM
Cc1ccccc1NC1=C/C(=N\S(=O)(=O)c2cccs2)c2ccccc2C1=O	PI4K2A block inconclusive, KB-3-1 cytotox inconclusive, KB-V1 cytotox 7.31µM, Nrf2 inh inconclusive, A549 tox inconclusive
COc1cc(/C=C2\SC(=S)N(NC(=O)c3ccncc3)C2=O)ccc1O	Nrf2 inh inconclusive, A549 tox 21µM
COc1ccccc1/C=C1\C=Cc2ccccc21	none (no result: PI4K2A block, Giardia killer, Nrf2 inh, A549 tox)
CCC(=O)N1CCc2cc(Br)cc(S(=O)(=O)N3CCC(C(=O)Nc4ccccc4F)CC3)c21	Nrf2 inh 13µM (no result: Giardia killer)
O=S(=O)(Nc1nc(CN2CCOCC2)nc2sc3c(c12)CCCC3)c1cc(F)ccc1F	KB-V1 cytotox 10µM
Cc1c(C(=O)Nc2ccc3c(c2)OCCO3)sc2ncnc(N3CCCCC3C)c12 (centres undefined)	KB-3-1 cytotox 18.4µM, KB-V1 cytotox inconclusive, Nrf2 inh inconclusive, A549 tox inconclusive
CC1(C(=O)Nc2ccccc2)Cc2c(-c3ccc4c(c3)OCO4)ccnc2O1 (centres undefined)	KB-3-1 cytotox inconclusive, KB-V1 cytotox inconclusive (no result: Giardia killer, Nrf2 inh, A549 tox)
CC(=O)NCCNC(=O)c1ccc(Cn2c(=O)[nH]c3ccsc3c2=O)cc1	none
COc1ccccc1CCNC(=O)C(=O)NCC(c1ccco1)S(=O)(=O)c1ccc(F)cc1 (centres undefined)	none (no result: Giardia killer, Nrf2 inh)
Cc1ccc2nc(SCc3nc4c(cnn4-c4ccccc4)c(=O)[nH]3)[nH]c2c1	KB-3-1 cytotox 2.59µM, KB-V1 cytotox 2.31µM, Nrf2 inh inconclusive
Cc1cc2c(s1)c1cnn(Cc3cccc(F)c3)c(=O)c1n2C	none (no result: PI4K2A block, KB-3-1 cytotox, Giardia killer, KB-V1 cytotox)
CC1=NN(c2ccccc2)C(=O)C1C(=O)c1ccccc1 (centres undefined)	Nrf2 inh inconclusive
COc1cccc(-n2c(-c3ccccc3F)nc3c(cnn3-c3ccc(C)cc3)c2=O)c1	KB-3-1 cytotox 16µM, A549 tox inconclusive (no result: Giardia killer)
Cc1cc[n+](C2CCCCC2)c2ccccc12	none (no result: PI4K2A block, Giardia killer, Nrf2 inh, A549 tox)
COc1ccc(S(=O)(=O)N2CCOC2CNC(=O)C(=O)NCCc2c[nH]c3ccccc23)cc1 (centres undefined)	KB-3-1 cytotox inconclusive, Nrf2 inh 7.3µM
CCOc1ccc(C(=O)Nc2ccc(-c3nn[nH]n3)cc2)cc1[N+](=O)[O-]	KB-V1 cytotox inconclusive (no result: PI4K2A block, Giardia killer, Nrf2 inh, A549 tox)
C#C[C@]1(O)CC[C@H]2[C@@H]3CCc4cc(O)ccc4[C@H]3CC[C@@]21C	KB-3-1 cytotox inconclusive, KB-V1 cytotox 16.4µM
